An excerpt weighted towards active compounds, which were near 4.3% of everything screened.
SMARCA2 activ = increases SMARCA2 function in MMTV reporter cells. activation, % at 9.1 µM. MG213 cells, MMTV-luciferase reporter, dexamethasone, overnight. actives 1% (n = 370,000). AID 652017; in the data active means activation above about 7.8%;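 further: 0% = vehicle wells and 100% = reference activator wells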
Wnt act = activates Wnt/beta-catenin signaling in a reporter cell assay | activator, plate reader | activation, % at 9.35 µM | actives 1.2% (n = 300,000); in the data active means activation above about 30%, passing the limit was not always enough; inconclusive means no clear call, values can overlap the other calls;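 further: 0% = neutral control wells and 100% = positive control wells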
MITF TRPM1 HTS = activators of MITF-driven TRPM1 promoter activity in SK-MEL-5 cells; SK-MEL-5 TRPM1-promoter luciferase, 24 h; % of positive control, neutral wells = 0; activation, % at 12.5 µM; actives 0.75% (n = 300,000); AID 588334;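 active means mean activation of at least 80% with every replicate also reaching 80%; inconclusive means mean reaches 80% but some replicate falls short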;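 further: 0% = neutral control wells and 100% = parthenolide positive control wells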
esBAF inh = blocks esBAF chromatin remodeling in mouse ES cells. reporter increase, % at 12.5 µM. actives 2% (n = 350,000). AID 602393. Bmi1-luciferase knock-in reporter, 24 h; 100% = twice the neutral-well signal; in the data active means activation above about 40%; inconclusive means no clear call, values can overlap the other calls;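 further: 0% = median of the plate's neutral control wells and 100% = double that signal; a rise in the Bmi1 reporter signal indicates esBAF inhibition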
HSF1 activator = increases HSF-1 driven luciferase reporter signal | NIH3T3-HGL HSF-1 luciferase reporter, MG132, 8 h; 100% = twice DMSO control signal | activation, % at 9 µM | actives 1.7% (n = 300,000);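 active means mean replicate activation of at least 50% with a set share of replicates each reaching 50%; inconclusive means only one of those two conditions met; inactive means mean below 50% and too few replicates reaching it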;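 further: 0% = median of the neutral control wells and 100% = twice that signal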
HSF1 inhib = HSF1 inhibition; NIH3T3-HGL HSE-luciferase, MG132-induced, luminescence 8 h; stronger effect = lower value; activity change, negative = inhibition, % at 7.5 µM (by protocol); actives 0.77% (n = 300,000); AID 2098;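 active means more than half of replicate wells show activity change below -50%, luminescence cut by over half; inconclusive means some wells, but at most half, below -50%; inactive means no replicate well below -50%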;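 further: luciferase reports HSF-1 transcriptional activity via heat shock element; 0% = median of DMSO wells and -100% = zero luminescence signal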
Numbers without * were called inactive.

Results for Nc1c(C(=O)c2ccccc2)oc2ccc([N+](=O)[O-])cc12 ?
SMARCA2 activ: 1.0; Wnt act: -0.3; MITF TRPM1 HTS: 56.7; HSF1 activator: 7.5; HSF1 inhib: 10.5

How did COc1ccc(-c2ccc(SCC(=O)N3CC(=O)Nc4ccccc43)nn2)cc1 do in these assays?
SMARCA2 activ: -0.1; Wnt act: 7.0; MITF TRPM1 HTS: 33.5; esBAF inh: 49.3*; HSF1 activator: 29.3; HSF1 inhib: 10.9

What do the screens show for `COc1ccc(-c2ccc(SCC(=O)Nc3nnc(C)s3)nn2)cc1`?
SMARCA2 activ: -0.4; Wnt act: 35.3*; MITF TRPM1 HTS: 19.8; HSF1 activator: 20.6; HSF1 inhib: 4.1

Results for COC(=O)C1=C(C)NC(=S)NC1c1ccc(-c2cccc(Cl)c2)o1 (stereo not given) ?
SMARCA2 activ: -3.4; Wnt act: 2.6; MITF TRPM1 HTS: 2.0; HSF1 activator: 71.6*; HSF1 inhib: 44.2

Results for CC(=O)Nc1ccc(OCc2nnc(-c3ccc(Cl)cc3)o2)cc1 ?
SMARCA2 activ: 1.0; Wnt act: 4.3; MITF TRPM1 HTS: -48.8; HSF1 activator: 65.2*; HSF1 inhib: 44.1

How did CCc1nnc2c3cnn(-c4ccccc4)c3ncn12 do in these assays?
SMARCA2 activ: 5.4; Wnt act: inconclusive; MITF TRPM1 HTS: 99.0*; esBAF inh: 63.9*; HSF1 activator: 17.9; HSF1 inhib: 15.1

What do the screens show for `CO[C@H]1CN(C)C(=O)c2cc(NC(=O)NC(C)C)ccc2OC[C@@H](C)N(C(=O)C2CCC2)C[C@H]1C`?
esBAF inh: -4.6

What do the screens show for `C[C@@H]1CN([C@@H](C)CO)C(=O)c2c(c3ccccc3n2C)-c2ccccc2CO[C@H]1CN(C)S(=O)(=O)c1ccsc1`?
esBAF inh: 12.4

How did COC(=O)c1cc(/C=C/c2ccccc2)on1 do in these assays?
SMARCA2 activ: -1.5; esBAF inh: -3.1; HSF1 activator: 17.4; HSF1 inhib: -4.8

How did C[C@H]1CN([C@@H](C)CO)C(=O)c2cc(/C=C/c3ccccc3)cnc2O[C@@H]1CN(C)C(=O)CN1CCOCC1 do in these assays?
esBAF inh: -1.1

How did CC(/C=N/N1CCN(c2ccc(C)cc2)CC1)=C\c1ccccc1 do in these assays?
SMARCA2 activ: 0.2; Wnt act: -2.1; MITF TRPM1 HTS: -6.2; HSF1 activator: -0.7; HSF1 inhib: 5.3

What do the screens show for `COc1ccc(-c2nc3c4ccccc4ccn3c2CN2CCOCC2)cc1OC`?
SMARCA2 activ: -1.2; Wnt act: 28.2; MITF TRPM1 HTS: 44.3; esBAF inh: 57.0*; HSF1 activator: -2.9; HSF1 inhib: 3.1

How did CCOC(=O)C1(NC(=O)C2(NC(=O)CN3C(=O)c4ccccc4C3=O)CCCC2)CCCC1 do in these assays?
SMARCA2 activ: -3.5; Wnt act: 47.3*; MITF TRPM1 HTS: -2.1; esBAF inh: -2.7

Results for CC(=O)c1ccc(NC(=O)CSCCO)cc1 ?
SMARCA2 activ: 0.3; MITF TRPM1 HTS: 27.0; esBAF inh: 27.1

What do the screens show for `Cc1ccc(SCc2nc(-c3ccncc3)no2)cc1`?
SMARCA2 activ: 0.8; MITF TRPM1 HTS: 19.9; esBAF inh: 17.9; HSF1 activator: 9.0; HSF1 inhib: 13.7

Results for C[C@@H]1CN([C@@H](C)CO)C(=O)c2cc(C3=CCCC3)cnc2O[C@H]1CN(C)S(C)(=O)=O ?
esBAF inh: -2.5

How did Cc1cc(N/N=C/c2ccccc2O)nc(-c2ccccc2O)n1 do in these assays?
SMARCA2 activ: -2.1; Wnt act: 5.4; MITF TRPM1 HTS: -9.0; HSF1 activator: 11.6; HSF1 inhib: 19.5

How did O=C(Nc1nc2c(F)c(F)c(F)cc2s1)c1ccco1 do in these assays?
SMARCA2 activ: 6.0; Wnt act: 24.9; MITF TRPM1 HTS: inconclusive; esBAF inh: 52.8*; HSF1 activator: 12.6; HSF1 inhib: 5.3

How did CO[C@@H]1CN(C)C(=O)c2ccc(NC(C)=O)cc2OC[C@H](C)N(C(=O)CN(C)C)C[C@@H]1C do in these assays?
esBAF inh: -3.0

What do the screens show for `CC1=CCC(COC(=O)Nc2ccccc2)CC1` (stereo not given)?
SMARCA2 activ: 3.4; Wnt act: -2.2; MITF TRPM1 HTS: 125.5*; esBAF inh: 84.1*; HSF1 activator: 42.4; HSF1 inhib: 27.8

Results for CCCN1C(=O)/C(=C2\SC(N3CCCCC3)=NC2=O)c2ccccc21 ?
SMARCA2 activ: 5.9; Wnt act: 11.6; MITF TRPM1 HTS: 79.3; esBAF inh: 74.5*; HSF1 activator: 20.0; HSF1 inhib: 1.1

What do the screens show for `CC(=O)c1cc2c(cc1NC(=O)c1ccc(Cl)cc1)OCCO2`?
SMARCA2 activ: -2.2; Wnt act: -2.4; esBAF inh: -0.9; HSF1 activator: 15.4; HSF1 inhib: 1.2

Results for COc1ccccc1OCC(=O)Nc1ccc2c(c1)OCCO2 ?
SMARCA2 activ: 2.4; Wnt act: 3.8; MITF TRPM1 HTS: inconclusive; esBAF inh: 44.5*; HSF1 activator: 2.0; HSF1 inhib: 5.2

How did COc1ccc(C(=O)NNC2CC(=O)N(Cc3ccccc3)C2=O)cc1OC (stereo not given) do in these assays?
SMARCA2 activ: 7.9*; MITF TRPM1 HTS: 2.2; esBAF inh: -0.2; HSF1 activator: -24.9; HSF1 inhib: -2.1

What do the screens show for `COC(=O)[C@H]1[C@H](CO)[C@H]2Cn3c(ccc(-c4ccccc4)c3=O)[C@H]2N1S(C)(=O)=O`?
esBAF inh: 2.5

Results for Cc1cccc(NC(=O)CN2C(=O)N/C(=C/c3cc(C)n(C(C)C)c3C)C2=O)c1 ?
SMARCA2 activ: -1.2; MITF TRPM1 HTS: -6.4; esBAF inh: -4.3; HSF1 activator: -66.3; HSF1 inhib: -57.3*

Results for Cc1ccc(S(=O)(=O)Nc2ccc3c(c2)C(=O)N([C@@H](C)CO)C[C@@H](C)[C@@H](CN(C)S(=O)(=O)c2ccc(F)cc2)OCCCC[C@@H](C)O3)cc1 ?
esBAF inh: 1.2

What do the screens show for `O=[N+]([O-])c1ccc(C2CC(c3ccccc3)=Nc3ccccc3S2)cc1` (stereo not given)?
SMARCA2 activ: -1.2; Wnt act: 9.1; MITF TRPM1 HTS: 18.5; esBAF inh: 6.7; HSF1 activator: 40.4; HSF1 inhib: 24.3

How did Cc1cc(C(=O)Nc2ccc3c(c2)C(=O)N(C)[C@@H]2CC[C@@H](CC(=O)N[C@H](C)c4ccccc4)O[C@H]2CO3)no1 do in these assays?
esBAF inh: 1.1

Results for CCOC(=O)c1sc(NC(=O)CCN2CCCCCC2)c(C(=O)OCC)c1C ?
SMARCA2 activ: 1.0; Wnt act: -1.1; MITF TRPM1 HTS: 8.0; esBAF inh: 7.8; HSF1 activator: 193.4*; HSF1 inhib: 152.5

Results for CC(=O)OCCCNc1cc(Sc2ccc(C)cc2)c2nonc2c1[N+](=O)[O-] ?
SMARCA2 activ: -1.0; MITF TRPM1 HTS: -38.3; esBAF inh: -9.7; HSF1 activator: -84.3; HSF1 inhib: -80.0*

Results for CC(=O)c1cc(NC(=O)c2ccc(C)cc2)c(=O)oc1/C=C/N(C)C ?
SMARCA2 activ: 3.0; MITF TRPM1 HTS: 7.7; esBAF inh: 44.3*; HSF1 activator: -3.3; HSF1 inhib: 1.8
